The source of these data is PubChem BioAssay (NCATS).

Inconclusive results are not listed. Values without a mark were called inactive. Activity calls are given as the source filed them. Calls follow the shape of the dose curve; as a rule, active = well fitted cell-killing curve with a large enough effect; inconclusive = small, poorly fitted or top-dose-only effect, or effect the other way; inactive = flat fitted curve, though single readings scatter.

Common to all, as to experiment: Primary qHTS to identify gynecologic anti-cancer compounds using libraries of approved drugs and bioactive compounds (AID 1345084); also: nearly all actives have a fitted effect of over 55% in size
Holding throughout (settings): Gynecologic cancer cell panel viability, ATPlite luminescence, 48 h; series mostly up to 57.5 µM

The subject of assay [1] is OV90. Summed up: (§1)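 48 h compound exposure at 37 C, 5% CO2; five-point qHTS. ATPlite luminescence readout of cell ATP.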
Assay [2] has as its system PA-1. Summed up:
as §1

Assay [3] concerns SKOV3. Summed up:
as §1

The subject of assay [4] is Tov-21-G. Summed up:
as §1

The subject of assay [5] is Tov112D. Summed up:
as §1
Potency is read from the fitted curve at half-maximal effect.

As for `Cc1cc(C)c(-n2cc(C)c3c(Cl)nc(C)nc32)c(C)c1`, the Potency result in assay [1], in assay [2], in assay [3], in assay [4] and in assay [5] was “inactive” in each case.
As to `C/C=C/C1=CC2=C(CO1)C(=O)C(C)(OC(=O)c1c(C)cc(O)cc1OC)C(O)C2` (stereo not given), the Potency result in assay [1], in assay [2], in assay [3], in assay [4] and in assay [5] was “inactive” in each case.
In the case of `CCN(CC)CCCS(=O)(=O)N[C@H](CCc1ccccc1)c1nc(Cc2ccc(Br)cc2)no1`, the Potency entry in assay [1], in assay [2], in assay [3], in assay [4] and in assay [5] was “inactive” throughout.
In the case of `CCC(C)C(=O)O[C@H]1[C@@H](OC(=O)c2ccoc2)C[C@](C)(O)[C@]23OC(C)(C)[C@H](C[C@H](OC(=O)c4ccoc4)[C@]12COC(C)=O)[C@H]3OC(C)=O` (stereo not given in full), the Potency entry in assay [1], in assay [2], in assay [3], in assay [4] and in assay [5] was “inactive” throughout.
For `C=C1CCCC2(C)CCC(C(C)(C)OC3OC(C)C(O)C(O)C3OC(=O)/C(C)=C\C)CC12` (stereo not given), the Potency entry in assay [1], in assay [2], in assay [3], in assay [4] and in assay [5] was “inactive” each time.
For `COc1c(CCC(=O)O)cccc1O[C@@H]1O[C@H](CO)[C@@H](O)[C@H](O)[C@H]1O`, the Potency result in assay [1], in assay [2], in assay [3], in assay [4] and in assay [5] was “inactive” each time.
Consider `Cc1nc(C(=O)N2CCC[C@H]2Cc2nnc(-c3ccccc3)o2)c(-c2ccccc2F)s1`, for which the Potency result in assay [1], in assay [2], in assay [3], in assay [4] and in assay [5] was “inactive” in each case.
As for `COc1ccccc1OCCN1CC(COc2cccc3[nH]c4ccccc4c23)OCC1=O` (stereo not given), the Potency result in assay [1], in assay [2], in assay [3], in assay [4] and in assay [5] was “inactive” in each case.
Regarding `CC(C)C(C)C(O)C1CC23CC(=O)C4(O)C(=C2CCC3C1C)C=CC1(O)CC(O)CCC14C` (stereo not given), the Potency result in assay [1], in assay [2], in assay [3], in assay [4] and in assay [5] was “inactive” in each case.
Turning to `CC(=O)OC[C@]12[C@H](OC(C)=O)C(=O)[C@@H]3[C@@H](O)[C@@]14O[C@@]3(C)COC(=O)c1cccnc1[C@@H](C)[C@H](C)C(=O)O[C@@H]([C@H](O)[C@@H]2OC(C)=O)[C@]4(C)O`, the Potency result in assay [1], in assay [2], in assay [3], in assay [4] and in assay [5] was “inactive” in each case.
With `O=C(c1ccc(Cl)cc1)N1CCN(c2ccnc3cc(Cl)ccc23)CC1`, the Potency result in assay [1], in assay [2], in assay [3], in assay [4] and in assay [5] was “inactive” each time.
For `FC(F)(F)c1ccccc1-c1cc(C(F)(F)F)c2nc(C3=NOC4(CCCCC4)C3)[nH]c2c1`, the Potency result in assay [1], in assay [2], in assay [3], in assay [4] and in assay [5] was “inactive” in each case.
`Cc1cc(C)cc(-c2cnc3cc(Cl)c(-c4cccc(O)c4)cc3c2OCCCN)c1`: the Potency entry in assay [1], in assay [2], in assay [3], in assay [4] and in assay [5] was “inactive” throughout.
As to `C=C(C)C1=C[C@@]2(C)C(=CC1=O)CC[C@@H](O)[C@@H]2C`, the Potency entry in assay [1], in assay [2], in assay [3], in assay [4] and in assay [5] was “inactive” each time.
`CCOC(=O)c1cnc2ccc(-c3cncc(NS(=O)(=O)c4ccccc4)c3)cn12`: the Potency in assay [1] was 11.2 µM (active); in assay [2], 1.78 µM (active); in assay [3], 31.6 µM (active); in assay [4], 4.47 µM (active); in assay [5] it was 1.41 µM (active).
Take `COc1ccc([C@H](Cc2ccncc2)c2ccccc2)cc1OC1CCCC1`: the Potency entry in assay [1], in assay [2], in assay [3], in assay [4] and in assay [5] was “inactive” in each case.
Regarding `COc1ccc([C@H]2Cc3cccc(O)c3C(=O)O2)cc1OC`, the Potency result in assay [1], in assay [2], in assay [3], in assay [4] and in assay [5] was “inactive” each time.
For `C/C=C(\C)C(=O)OC1C(C)C2(O)C(C=C(CO)CC3(O)C(=O)C(C)=CC32)C2C(C)(C)C12OC(=O)C(C)C` (stereo not given), the Potency result in assay [1], in assay [2], in assay [3], in assay [4] and in assay [5] was “inactive” each time.
`O=C(NCc1ccc(OC(F)(F)F)cc1)C1c2c(F)cccc2C(=O)N1CCc1ccccn1` (stereo not given): the Potency result in assay [1], in assay [2], in assay [3], in assay [4] and in assay [5] was “inactive” each time.
For the compound `CC(=O)O[C@H]1C[C@@](O)(C(C)C)[C@@H]2[C@@H](OC(=O)c3ccc(O)cc3)CC(C)=CC[C@@]12C`, the Potency result in assay [1], in assay [2], in assay [3], in assay [4] and in assay [5] was “inactive” throughout.
Turning to `CC12CCC3C1C(c1c(cc(O)c(C(=O)c4ccccc4)c1O)O2)C3(C)C` (stereo not given), the Potency entry in assay [1], in assay [2], in assay [3], in assay [4] and in assay [5] was “inactive” each time.
Regarding `CC(=O)NC[C@H]1CN(c2ccc(N3CCSCC3)c(F)c2)C(=O)O1`, the Potency result in assay [1], in assay [2], in assay [3], in assay [4] and in assay [5] was “inactive” throughout.
Turning to `C/C=C/C=C/C(=O)O[C@@H]1C=C2COC(=O)[C@]2(O)[C@@]2(C)CCCC(C)(C)[C@H]12`, the Potency result in assay [1], in assay [2], in assay [3], in assay [4] and in assay [5] was “inactive” in each case.
Take `O=C(NCc1ccccc1)c1ccc2c(=O)n(-c3cccc(C(F)(F)F)c3)c(=S)[nH]c2c1`: the Potency result in assay [1], in assay [2], in assay [3], in assay [4] and in assay [5] was “inactive” throughout.
Take `CC(=O)O[C@H]1C[C@H](OC(C)=O)[C@]2(C)[C@H](CC[C@@]34O[C@@H]3C3=C(C)C(=O)O[C@@H]3C[C@H]42)C1(C)C`: the Potency result in assay [1], in assay [2], in assay [3], in assay [4] and in assay [5] was “inactive” each time.
`O=C(N[C@H](Cc1cscn1)C(=O)N[C@@H](CC1CCCCC1)[C@@H](O)[C@@H](O)C1CC1)c1nc2ccccc2[nH]1`: the Potency result in assay [1], in assay [2], in assay [3], in assay [4] and in assay [5] was “inactive” throughout.
